# Hits are enriched below; roughly 11% of the tested compounds scored in any of these assays.
# Lmaj promast – reduces viability of Leishmania major promastigotes | inhibition, % at 10 µM | resazurin fluorescence viability | hit rate 9% among 200,000; in the data active = inhibition above about 50%;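 note: promastigotes grown with compound for 44 hours at 28 °C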
# Insulin prom up – MIN6 insulin promoter up-regulation; MIN6 insulin promoter-GFP reporter, high-content imaging; hits give high values; z-score at 5 µM; hit rate 0.3% among 190,000;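 active = z-score above 3 at 5 µM with at least 500 cells counted in the well; inconclusive = wells under 500 cells, flagged as cytotoxic or low count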
# Insulin prom inh – TRM-6 insulin promoter activity inhibition; TRM-6 cells (human fetal islet line), insulin promoter-eGFP reporter, imaging; reporter expression induced with tamoxifen; hit rate 0.9% among 130,000; AID 1273; inhibition, % at 2 µM;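 active = inhibition above the mean plus 3 SD, with well images judged a real hit on visual review, cut at about 60% in these data, passing the limit was not always enough; inconclusive = inhibition over the cutoff but images rejected on review; inactive = inhibition not above the cutoff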
# Autophagy HCS – autophagy modulation, high-content screen; MEF GFP-LC3 puncta imaging; test concentration mostly 10 µM; hit rate 0.98% among 190,000; calls only at 10 µM (by protocol); AID 463193;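 active = percentage of spot-positive cells more than 3 SD above its plate mean, without a fluorescence outlier flag or 80% toxicity; inconclusive = no clear call, values can overlap the other calls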;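 note: spot-positive cell cutoff set from DMSO-treated cells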
# WT yeast gro inh – growth inhibition of WT yeast, mitochondrial fusion screen; mitochondrial fusion phenotypic screen, WT strain; inhibition, % at 10 µM; hit rate 2.1% among 190,000; in the data active = inhibition above about 58%; tested in S. cerevisiae
# * = called active by the depositor; i = inactive; ? = inconclusive; . = not tested or not shown; + = active, no number.
SMILES,Lmaj promast,Insulin prom up,Insulin prom inh,Autophagy HCS,WT yeast gro inh
Cc1cc(C)cc(NC(=O)N2CCCC2C(=O)Nc2ccc(-n3cnnn3)cc2)c1 (configuration not stated),-6,1.1,4,i,-13
O=C(/C=C/c1ccncc1)c1ccc(NC(=O)c2ccccc2F)cc1,100*,-0.27,-21,i,-5
CCOC(=O)N/N=C\c1ccc([N+](=O)[O-])s1,39,-0.13,22,i,-9
O=C(Cc1ccc(Br)cc1)NNC(=O)Nc1ccc(Cl)cc1,72*,-0.12,.,i,10
CCOc1ccc(Br)cc1S(=O)(=O)Nc1cccc(S(=O)(=O)N(C)c2ccccc2)c1,32,.,-59,i,38
O=C(NCC(c1cccnc1)N1CCN(c2ccccc2F)CC1)OCc1ccccc1 (configuration not stated),96*,-0.66,-49,i,30
Cc1ccc(S(=O)(=O)NCC(=O)N(c2ccccc2)C(C(=O)NCc2ccccc2)c2ccco2)cc1 (configuration not stated),2,0.66,-58,i,6
CN1CCc2c(sc3c2C(=O)NC(c2ccc(-c4cccc(Cl)c4)o2)N3)C1 (configuration not stated),68*,1.3,.,i,13
COc1cc(/C=C2/NC(=O)N(Cc3ccccc3F)C2=O)ccc1O,-9,-0.02,.,i,4
CCCC(=O)Nc1sc2c(c1C(=O)OCC)CC(C)(C)OC2,25,.,75*,i,-3
Cc1ccc(CC(NC(=O)c2ccccc2)C(=O)NC(Cc2ccccc2)C(=O)O)cc1 (configuration not stated),14,0.16,33,i,1
CN1/C(=C\C(=O)c2cccs2)C(C)(C)c2ccccc21,22,-0.21,.,i,72
O=C(NCc1ccccn1)C(=O)NCC(c1ccco1)N1CCN(c2ccc(F)cc2)CC1 (configuration not stated),-7,.,.,i,-8
CCNC(=O)CON=C1c2ccccc2-c2ccccc21,0,0.4,-23,+,0
Cc1ccc(/C(N)=N/OC(=O)c2ccc3c(c2)OCO3)cc1,51*,-0.22,-17,i,-5
Cc1cc(C)n(-c2nc3sc4c(c3c(=O)[nH]2)CCCC4)n1,99*,.,-4,+,73*
COC(=O)C1=C(C)NC(=O)NC1c1ccc(OC(=O)c2ccco2)cc1 (configuration not stated),-1,.,-18,i,-4
Cc1ccc(C(=O)NCCSC2CCCCC2)cc1S(=O)(=O)Nc1ccccc1,97*,1.1,.,i,8
O=C(O)/C=C/C(=O)Nc1cc(F)ccc1F,.,0.02,.,.,.
COc1ccc(N2CCN(S(=O)(=O)/C=C/c3ccccc3)CC2)cc1,-10,0.07,.,i,17
COc1ccc(S(=O)(=O)N(C)C)cc1NCC(=O)Nc1ccc(Br)c(C)c1,24,-1.5,33,i,1
CC(Oc1ccc2oc3ccccc3c2c1)C(=O)NC12CC3CC(CC(C3)C1)C2 (configuration not stated),11,0.42,-18,i,67*
CCO[C@@H]1OC(C(=O)N2CCN(Cc3ccc4c(c3)OCO4)CC2)=C[C@H](c2csc3ccccc23)[C@H]1CCCO,72*,0.19,.,i,45
COc1cccc(OC)c1OCCCCN1CCC(Cc2ccccc2)CC1,89*,-0.86,.,i,12
O=C(NCc1ccccn1)C(=O)N/N=C/c1ccc2c(c1)OCO2,12,-0.52,.,i,3
SMILES,Lmaj promast,Insulin prom up,Insulin prom inh,Autophagy HCS,WT yeast gro inh
CCN(CCn1cccn1)Cc1ccccc1OCC(O)CN1CCc2ccccc2C1 (configuration not stated),12,-0.64,.,i,5
CCOC(=O)c1cc2c(=O)n3ccccc3nc2n(CC2CCCO2)c1=NC(C)=O (configuration not stated),17,-0.72,24,i,3
O=c1[nH][nH]c(-c2ccccc2O)c1C(C[N+](=O)[O-])c1cccc(Cl)c1 (configuration not stated),100*,-0.62,36,i,-9
COc1ccc(C2CC(=O)C3=C(C2)Nc2ncnn2C3c2ccccc2C)cc1 (configuration not stated),100*,-0.04,-23,i,10
COc1ccc(CC2(CO)CCN(C/C=C/c3ccccc3OC)CC2)cc1,87*,0.37,7,i,21
OC(CNCCc1ccccc1)COc1ccc(OCC(O)CNCCc2ccccc2)cc1 (configuration not stated),.,-0.23,.,.,.
C=CCOc1c(Br)cc(CNc2ccc(NC(=O)C(C)C)c(OC)c2)cc1OCC,7,.,-27,i,14
CCOC(=O)C1=C(c2ccccc2)Nc2ncnn2C1c1cccc(OC)c1OC (configuration not stated),100*,0.12,7,i,-5
COc1ccc(/C=C(\NC(=O)c2ccccc2Cl)C(=O)NCCCC(=O)O)cc1,-6,-0.57,.,i,-24
Cc1nn(-c2ccccc2)c(C)c1C(=O)OCC(=O)N1c2ccccc2NC(=O)C1(C)C,88*,-0.47,-26,i,-5
COc1ccccc1NC(=O)Cn1c(=O)n(-c2ccccc2)c(=O)c2oc3ccccc3c21,-3,0.69,-46,i,-12
CC(c1ccon1)N(C)Cc1cn(Cc2ccccc2)nc1-c1ccc2c(c1)OCO2 (configuration not stated),22,-0.67,.,i,19
CC1CCCCC1n1c(=S)[nH]c2ccccc2c1=O (configuration not stated),24,-0.08,.,i,76*
CCN(CC)S(=O)(=O)c1ccc(N2CCCC2)c(NS(=O)(=O)c2ccccc2)c1,63*,-0.96,19,i,-14
Cc1ccc2nc(NC(=O)COC(=O)CSc3nc(C)cc(C)n3)sc2c1,-2,1.3,-13,i,-7
CN1CCN(c2ccc([N+](=O)[O-])cc2C(=O)c2ccccc2)CC1,56*,-0.7,0,i,1
Cc1ccc(CNC(=O)C2CCCCC2C(=O)O)cc1 (configuration not stated),19,-0.24,3,i,1
COc1ccc(-c2nnc(SCc3ccccc3F)o2)cc1OC,-3,0.27,19,i,6
Cc1sc2ncnc(SCC(=O)N3CCCC3)c2c1C,13,0.47,-8,i,19
CC1(C)CC(N2CCCC2)=CC(=[N+]2CCCCCC2)C1,100*,-4.5,.,i,1
O=C(/C=C/c1ccccc1Cl)N1CCN(c2ncccn2)CC1,59*,-0.62,21,i,-7
Cc1cccc(N2CCc3c2nc2ccc(Br)cc2c3N)c1,100*,.,?,i,49
CN1CCN(c2nc(-c3cccnc3)nc3ccccc23)CC1,39,0.46,.,i,94*
O=C(CNC(=O)c1ccc(N2C(=O)c3ccccc3C2=O)cc1)OCC(=O)c1cccc2ccccc12,62*,0.26,-26,i,-1
CCOCCCNCc1ccc(OCCC(C)C)c(OC)c1,85*,-0.28,.,i,1
SMILES,Lmaj promast,Insulin prom up,Insulin prom inh,Autophagy HCS,WT yeast gro inh
CCOc1ccc2nc(Cl)c(C3CC(c4ccco4)=NN3S(=O)(=O)c3ccccc3)cc2c1 (configuration not stated),100*,-0.5,25,i,1
C/C(N)=C(/C#N)C(=O)COC(=O)C1CCC(C(C)(C)C)CC1 (configuration not stated),11,-0.85,-58,i,34
COC(=O)c1ccc(/C=N/NC(=O)CC(=O)NCc2cccnc2)cc1,7,-0.36,.,i,2
Nc1ccc(N(c2ccccc2)c2ccc(N)cc2)cc1,100*,-0.44,0,i,-10
CCCCNCCOCCOc1ccc(C)cc1Br,98*,-0.49,-47,i,9
O=C1CN(C(=O)Cn2ncc(Cl)c(Cl)c2=O)c2ccccc2N1,74*,-2.4,.,i,-9

# From PubChem
